# Measured values: ChEMBL document CHEMBL4296182, “CO-ADD screening of NIH NCI Diversity Set V”
# Tested on: Staphylococcus aureus
# Assay: Antibacterial activity against Staphylococcus aureus MRSA ATCC 43300 (CO-ADD:GP_020); MIC in CAMBH media using NBS plates, by Resazurin F(560/590)
# Type: functional
# Details: Concentration 20 uM, ASSAY_TEST Inhibition of Bacterial Growth, detection method Resazurin, Fluorescence (ex560/em590), MEDIA CAMHB, plate type 384well, CORNING #3640, time 18 hr
row,SMILES,Inhibition [%]
1,COc1ccc(C(=S)N2CCN(c3ccccc3C)CC2)cc1,6.05
2,N#CC1=CC2CN(Cc3ccccc3)C1C1C(=O)N(c3ccccc3)C(=O)C21 (stereo not drawn),-0.51
3,CC1CC=C(O)C12OCC(C)(C)CO2 (stereo not drawn),3.19
4,COc1ccc([N+](=O)[O-])cc1NC(=O)N(C)Cc1ccco1,9.28
5,CCCN=C(S)Nc1ccccc1,-20.14
6,OC(COc1ccc(Cl)cc1)CN1CCN(c2cccc(Cl)c2)CC1 (stereo not drawn),15.95
7,COc1ccc2c3c([nH]c2c1)[C@H]1C[C@H]2[C@H](C[C@@H](O)[C@H](OC)[C@H]2CO)CN1CC3,17.92
8,C1COCCN1.O=C(O)C(C=C(Cl)Cl)N1CCOCC1 (stereo not drawn),15.53
9,OC1(Cc2ccccc2)CCNCC1,8.09
10,C/C(=N\O)C1CC(CC(=O)O)C1(C)C (stereo not drawn),-0.7
11,Clc1nc(NCCc2ccccc2)c2c[nH]nc2n1,2.77
12,CC(NC(=O)c1ccc(Cl)c(Cl)c1)c1ccc(-c2ccccc2)cc1 (stereo not drawn),12.08
13,O=C(Nc1ccc2ccccc2c1)c1cccc(F)c1,-15.53
14,O=C(/C=C/C(=O)N1CCc2ccccc2C1)N1CCc2ccccc2C1,0.65
15,O=C(O)C1OCC2(CO1)COC(C(=O)O)OC2 (stereo not drawn),10.92
16,CC1(C)C2CCC(CN=C(N)CSS(=O)(=O)O)C1C2 (stereo not drawn),18.41
17,CCCCSc1cc(O)nc(N)n1,-2.6
18,CCc1oc2ccccc2c1C(=O)c1cc(Br)c(O)c(Br)c1 [BENZBROMARONE],-12.4
